Compounds with a hit are over-represented: about 4.6% of the library has one in this group of screens.
D1 antag – human D1 dopamine receptor antagonism; P21728; HEK293 TREx D1 cells, calcium flux, dopamine EC80; active compounds read low; activity change, negative = inhibition, % at 10 µM; 3.2% of 360,000 active; in the data active means activity change below about -30%; further: on the % scale 0 is the no-effect control and ±100 the full control effect
Target sequence (P21728 whole entry, looked up): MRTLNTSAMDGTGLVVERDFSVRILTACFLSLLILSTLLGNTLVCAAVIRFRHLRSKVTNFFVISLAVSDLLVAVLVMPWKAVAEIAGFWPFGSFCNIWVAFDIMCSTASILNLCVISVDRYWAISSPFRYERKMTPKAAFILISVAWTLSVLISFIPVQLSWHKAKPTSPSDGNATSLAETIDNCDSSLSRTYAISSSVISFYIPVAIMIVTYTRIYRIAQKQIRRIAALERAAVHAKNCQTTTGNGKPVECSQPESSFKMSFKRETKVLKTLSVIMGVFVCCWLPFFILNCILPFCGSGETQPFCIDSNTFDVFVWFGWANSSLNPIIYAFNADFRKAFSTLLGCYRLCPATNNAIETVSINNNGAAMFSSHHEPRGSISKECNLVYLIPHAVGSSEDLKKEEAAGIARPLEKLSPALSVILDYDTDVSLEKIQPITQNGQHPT
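Compound effects on dopamine-evoked calcium signalling were measured in tetracycline-induced HEK293 Trex D1 cells. Dopamine at EC80 followed a 180 s compound pre-read, and fluorescence was tracked kinetically for 180 s more.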
TRHR PAM – allosterically enhances the human TRH receptor; AID 493056; TRHR cells, fluo-8 calcium fluorescence, EC20 TRH enhancement; 0.66% of 360,000 active; enhancement, % at 2 µM; P34981; in the data active means enhancement above about 30%; further: 0% is about no effect
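Enhancer read-out: after compound pinning and an initial kinetic agonist-mode read, an EC20 of TRH (10 nM final) was injected and fluo-8 calcium signal (Ex 480/Em 530) followed at 1 s/cycle for 100 cycles in TRHR-expressing cells.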
D1 agonist – activates the human D1 dopamine receptor; HEK293 T-REx D1 cells, calcium flux, agonist mode; 1% of 360,000 active; AID 504660; P21728; activation, % at 2 µM; further: 0% is about no effect
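Inducible HEK293 T-REx D1 cells, force-coupled to calcium signalling, were plated at 4000 cells/well with tetracycline and held overnight at 30 C. After no-wash calcium dye loading, compound-evoked calcium rise over 180 s flagged agonists.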
D1 PAM – human D1 dopamine receptor positive modulation; P21728; HEK293 TREx D1 cells, calcium flux, dopamine EC20 potentiation; potentiation, % at 10 µM; 0.036% of 360,000 active; AID 504651; in the data active means potentiation above about 30%; further: 0% is about no effect
TRHR ag – activates the human TRH receptor. P34981. TRHR cells, calcium flux fluo-8, FDSS agonist mode. activation, % at 2 µM. 0.18% of 360,000 active. AID 493084; further: 0% is about no effect
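TRHR-expressing cells, plated overnight in medium with 10% serum, were loaded with fluo-8 calcium dye at room temperature. After a 10 s baseline, library compound was pin-added and calcium release was recorded kinetically (ex 480/em 530) as agonist response.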
* hit, by the source's call; . = no result given; ! = not active in a repeat. Unless noted, no stated cut-off is given here; in the data, active means activation above about 30%; inactive means the rest.

SMILES	D1 antag	TRHR PAM	D1 agonist	D1 PAM	TRHR ag
Cc1cnc(NC(=O)c2ccc3c(c2)C(=O)N(Cc2cccnc2)C3=O)s1	-32.9*	-1.4	2.3	-1.9	0.1
CN(CC(=O)NCc1ccc(F)cc1)S(=O)(=O)c1ccc2[nH]c3c(c2c1)CCCC3	-10.0	-2.0	1.4	-1.0	-0.7
CCCCN(C(=O)c1ccc2c(c1)NC(=O)CS2)c1ccccc1	-35.9*	-3.0	10.0	.	0.5
COc1ccc(C(=O)c2sc3nc(-c4ccc(OC)cc4)ccc3c2N)cc1	-8.0	2.9	60.6*	-6.2	12.7
CCOc1ccccc1N1CCN(S(=O)(=O)CC)CC1	-3.2	-0.7	-0.2	9.2	-0.2
COc1ccc(CN2C(=O)c3oc4ccc(F)cc4c(=O)c3C2c2ccc(O)cc2)cc1 (centres undefined)	-36.5*	11.6	1.4	-3.3	-0.3
OCCNc1ncnc2c1c(-c1ccccc1)c(-c1ccccc1)n2Cc1ccco1	-2.4	5.8	3.0	-3.6	0.2
O=C(Nc1ccc2c(c1)OCO2)C1CCCCC1	3.0	0.4	4.6	0.4	-0.3
CCCN(C(=O)C(NC(=O)c1ccccc1)C(C)C)c1c(N)n(Cc2ccccc2)c(=O)[nH]c1=O (centres undefined)	-76.6*	-3.4	-0.2	-19.6	0.4
COc1ccc(Cn2c(C(=O)O)c(CNC3CCCCCC3)c3ccc(OC)cc32)cc1	9.5	-5.6	1.5	1.1	-0.2
Cc1ccc(NC(=O)CN2C(=O)c3ccccc3Sc3ccc(C(=O)N4CCOCC4)cc32)c(Cl)c1	6.9	-3.2	0.1	-3.5	-0.2
Cc1ccc(C)c(S(=O)(=O)N2CCN(C(=O)CCc3c[nH]c4ccccc34)CC2)c1	-34.7*	2.4	1.1	-4.9	0.4
N=c1sccn1CC(=O)Nc1cccc(Oc2ccccc2)c1	3.0	12.3	20.6	-2.5	1.9
CCc1cccc(C)c1NC(=O)c1nc2ccccc2nc1N1CCCCC1	37.4	-3.0	2.5	4.5	0.2
CC1CCc2nc(NC(=O)c3ccc(N4C(=O)CCC4=O)cc3)sc2C1 (centres undefined)	7.0	9.8	2.4	0.1	0.1
CCOC(=O)c1ccc(N2CCCCC2)c(NS(=O)(=O)c2cccc(C(F)(F)F)c2)c1	-47.5*	-8.1	4.6	-2.9	0.8
Cc1cccc(S(=O)(=O)c2cn(C)c3cc(N4CCN(c5ccccc5)CC4)c(F)cc3c2=O)c1	-0.6	31.7*	3.5	-0.4	-0.5
Cc1oc(-c2cccc(Cl)c2)nc1CN1CCCC(C(=O)NCc2ccc(Cl)cc2)C1 (centres undefined)	-1.8	-9.6	4.8	-2.6	0.4
CCC(C(=O)Nc1ccc(C(=O)OC)cc1)n1nc(-c2ccc(C)c(C)c2)ccc1=O (centres undefined)	2.2	9.9	13.0	-0.1	-0.7
Cc1cccc(C)c1N1CCN(C(=O)Nc2ccc3c(c2)OCCO3)CC1	-34.4*	-1.2	19.7	-6.2	0.1
O=C(CNc1ccc2c(c1)OCO2)N/N=C\c1cn(Cc2ccc(F)cc2)c2ccccc12	-40.8*	3.2	3.3	-4.3	-1.9
C/C(=N\NC(=O)CSCc1ccc([N+](=O)[O-])cc1)c1ccccc1O	-86.7*	-4.2	3.5	-12.3	-0.1
CC(=O)Nc1ccc(Nc2cc(C)nc3c(-c4ccccc4)c(C)nn23)cc1	-30.1*	1.0	3.7	8.2	0.4
COC(=O)c1nnn(-c2cccc(C)c2)c1N	15.1	-0.7	0.5	-3.9	-0.4
Cc1ccc(NC(=O)N2CC3CCCN3c3ccccc32)c(C)c1 (centres undefined)	-9.5	2.6	4.3	-3.6	-0.5
SMILES	D1 antag	TRHR PAM	D1 agonist	D1 PAM	TRHR ag
O=[N+]([O-])c1ccc([S+](=O)([O-])N2CCN([S+](=O)([O-])c3ccc4c(c3)OCCO4)CC2)c([N+](=O)[O-])c1	-25.3	0.8	-0.4	3.2	-0.1
COc1cc(Cl)c(C)cc1NC(=O)c1cnc(N2CCOCC2)c2ccccc12	-8.8	4.3	1.7	-3.0	-0.5
COc1ccc(-c2nc3scc(CCNS(=O)(=O)c4cccc(C(C)=O)c4)n3n2)cc1	.	-3.3	0.2	-3.0	0.1
O=C(CN1CCN(CC(=O)Nc2ccccc2F)CC1)Nc1ccc(Cl)c(C(F)(F)F)c1	-13.8	3.4	14.6	-3.5	0.8
CCOc1ccc(S(=O)(=O)Nc2ccc3c(c2)c(C(C)=O)c(C)n3S(=O)(=O)c2ccc(OCC)cc2)cc1	16.0	-0.7	0.3	1.3	0.4
CC(C)[C@H]1C(=O)Nc2ccccc2N1C(=O)N[C@@H](Cc1ccccc1)C(=O)N[C@H](Cc1ccccc1)C(=O)O	1.9	1.4	0.6	-1.1	0.2
CCOc1ccccc1CNC(=O)CCc1c(C)nn(-c2ccc(N3CCCC3)nn2)c1C	2.1	8.5	0.3	-5.7	-0.5
O=C1OC[C@H](Cc2ccc3c(c2)OCO3)/C1=C\c1ccc2c(c1)OCO2	-33.0*	9.1	20.2	0.0	-0.1
COc1ccc(OC)c(CCNC(=O)CS(=O)(=O)Cc2nc(-c3cccc(Cl)c3)oc2C)c1	2.6	-6.6	-2.1	-2.1	-1.3
COC(c1ccccc1)(c1ccccc1)C(Oc1nccc(C)n1)C(=O)O (centres undefined)	3.6	31.0*	-0.7	0.7	0.3
Nc1nonc1-c1nc2ccccc2n1CC(=O)Nc1ccccc1C(=O)O	8.0	11.3	0.3	1.0	0.9
CCC(=O)NNC(=O)CCC(=O)Nc1ccccc1	-11.1	-0.4	3.7	-5.5	0.0
CCCCn1c(N)c(Br)c(=O)[nH]c1=O	1.4	-1.7	6.3	-4.2	-0.1
FC(F)(F)c1cccc(N2CCN(C(=S)NC3CCCC3)CC2)c1	-17.3	-6.2	1.4	-10.3	0.5
O=C(Nc1ccc(Cl)cc1)c1ccc(-n2cccn2)c([N+](=O)[O-])c1	-32.2*	-4.5	18.6	-2.8	-0.3
CCCc1cc(=O)n2[nH]c(NCc3c(F)cccc3Cl)nc2n1	-30.2*!	-0.6	0.5	-1.2	0.2
NC(=O)c1cc(S(=O)(=O)Nc2cccc(F)c2)co1	-45.8*	3.2	1.4	2.9	0.1
N#Cc1c(NC(=S)NC(=O)c2ccccc2)sc2c1CCN(CCc1ccccc1)C2	-5.3	4.4	48.0*	-3.5	10.8
CCOC(=O)Cc1c(C)nc(N)[nH]c1=O	-30.6*	-2.6	3.2	-2.0	0.3
CCOC(=O)c1cc(-c2ccc(C)cc2)n(CCC(=O)Nc2nc3c(C)cccc3s2)c1C	19.7	1.5	-0.4	-2.8	0.0
O=C(Cn1cc(C(F)(F)F)ccc1=O)NC1CCCC1	-44.5*	-4.7	1.5	-2.3	0.2
CCN(C(=O)CCS(=O)(=O)c1cccc2nsnc12)c1cccc(C)c1	-56.6*!	2.0	0.3	-3.5	-0.3
O=C1CC(N2CCN(c3cccc(C(F)(F)F)c3)CC2)C(=O)N1c1ccccc1 (centres undefined)	-2.2	4.1	53.4*	-3.6	2.0
CN(C)c1ccc(-n2cccc2/C=C/[N+](=O)[O-])cc1	-22.4	-11.2	2.8	-13.4	1.7

Screens deposited in PubChem BioAssay by National Center for Advancing Translational Sciences (NCATS).
